Screens from PubChem BioAssay.
DAX1 inh-1: DAX1 (NR0B1) inhibitors on StAR promoter, primary screen, cell-based, luminescence, SF-1 (NR5A1), full-length DAX-1; HEK293T StAR-luciferase reporter, SF-1/DAX-1 repression relief; inhibition, % at 6.8 µM; actives 1.1% (n = 370,000);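 active means inhibition above the mean over all tested compounds plus 3 SD, cut at about 3.6% in these data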;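 further: higher inhibition means more luminescence from relief of DAX-1 repression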
AHR activator: AHR activators, primary screen, cell-based, luminescence, luciferase reporter, human; Aryl hydrocarbon receptor (Homo sapiens), P35869; actives 2.5% (n = 320,000); AID 2796, 2010; activation, % at 5 µM; AHR-responsive luciferase reporter cells; in the data active means activation above about 47%
hcDAF12 agonist: H. contortus DAF-12 nuclear receptor activators, primary screen, cell-based, luminescence, HEK293, lit1-tk-luc reporter. HEK293 hcDAF-12 lit1-tk-luc reporter; 0% DMSO, 100% Δ7-dafachronic acid. activation, % at 6.8 µM. actives 1.4% (n = 370,000);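 active means activation above the mean of all tested compounds plus 3 SD, cut at about 5.5% in these data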
hgDAF12 agonist: H. glycines DAF-12 receptor agonists, primary screen, cell-based, luminescence, HEK293, GAL4 fusion, UAS-luciferase | Nuclear hormone receptor DAF-12 (Heterodera glycines), GAL4 fusion | HEK293 GAL4-hgDAF12 UAS-luciferase reporter, agonist luminescence; normalized to butyrate control | activation, % at 6.8 µM | actives 1.8% (n = 370,000);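 active means activation above a cutoff set at the mean of all screened compounds plus 3 SD, cut at about 10% in these data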
DAX1 inh-2: DAX1 (NR0B1) inhibitors, primary screen, cell-based, HEK293, Gal4-DAX1, luciferase luminescence; Nuclear receptor subfamily 0 group B member 1 (Homo sapiens), P51843; HEK293 Gal4-DAX1 luciferase reporter; inhibition, % at 6.75 µM; actives 0.99% (n = 340,000); AID 504766, 2011;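 active means inhibition above the mean over all tested compounds plus 3 SD, cut at about 4.2% in these data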;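 further: inhibition shows as a rise in luminescence from relieved DAX1 repression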
Target sequence (P51843 207-470 limits assumed): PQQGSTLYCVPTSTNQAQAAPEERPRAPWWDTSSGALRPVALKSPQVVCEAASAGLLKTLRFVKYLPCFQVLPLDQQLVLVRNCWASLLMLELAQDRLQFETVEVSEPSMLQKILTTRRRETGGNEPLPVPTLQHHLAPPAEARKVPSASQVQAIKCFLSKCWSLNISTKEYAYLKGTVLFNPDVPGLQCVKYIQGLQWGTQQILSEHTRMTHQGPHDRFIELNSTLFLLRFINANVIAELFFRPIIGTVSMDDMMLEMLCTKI
ssDAF-12 act: S. stercoralis DAF-12 nuclear receptor activators, primary screen, cell-based, luminescence, HEK293, GRIP1 co-expression, lit1-tk-luc; Nuclear hormone receptor DAF-12 (Strongyloides stercoralis); HEK293 ssDAF-12/GRIP1 lit1-tk-luc reporter; % of 3 µM dafachronic acid response; activation, % at 6.8 µM; actives 1% (n = 370,000); AID 652126, 2013;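 active means activation above the mean over all tested compounds plus 3 SD, cut at about 0.9% in these data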
Of the large screens only hits and unclear results are named; the others gave an inactive call. Only some compounds are listed: those with a hit (about 5.7% of all), similar ones and a draw of the others.

O=S(=O)(Nc1ccc(-c2cn3ccccc3n2)cc1)c1ccccc1	DAX1 inh-2 4.3
CC(OC(=O)Cn1[nH]c(=O)c2ccccc2c1=O)C(=O)Nc1cccc(Cl)c1 (configuration not stated)	DAX1 inh-2 4.2
O=C(Nc1ccc(-c2nc3c(ccc4ccccc43)o2)cc1)c1ccco1	AHR activator 67
CN(CC(=O)NC1CCCCC1)S(=O)(=O)c1cccc2nsnc12	none
CCOc1ccccc1NC(=O)c1ccc(Cl)c(NC(=O)CC(c2ccccc2)c2ccccc2)c1	AHR activator 79.9
c1ccc(Cn2ccc(-c3cnc(-c4ccccc4)s3)n2)cc1	hgDAF12 agonist 12
COC(=O)Cc1nnc(Nc2cccc(C)c2)c2ccccc12	AHR activator 61.5
O=C(Nc1cccnc1Oc1ccc(Cl)cc1)c1cccc2ccccc12	DAX1 inh-2 6.0
COc1ccc(C2CC(c3cccs3)=NN2C(=O)CN2CCCCC2)cc1 (configuration not stated)	ssDAF-12 act 3.1 (no result: DAX1 inh-2)
COc1ccccc1C1N=C(c2ccccc2C)NO1 (configuration not stated)	hgDAF12 agonist 10.5
c1ccc2c(c1)NC(c1ccncc1)n1c-2nc2ccccc21 (configuration not stated)	AHR activator 70
CCOC(=O)N1CCN(C(=O)c2ccc3c(Cl)c4c(nc3c2)CCCC4)CC1	none
CC(C)(C)NC(=O)C(c1cc2ccccc2o1)n1c(=O)c(-c2cc3ccccc3[nH]2)nc2ccccc21 (configuration not stated)	none (no result: AHR activator, DAX1 inh-2)
Cc1ccc(-c2nc(SCC(=O)NCC3CCCO3)c(-c3ccc(C)cc3)[nH]2)cc1 (configuration not stated)	AHR activator 54
O=C(Cn1nnc2ccccc21)c1ccc(Br)cc1	none
CCCc1c(O)c2ccccc2[nH]c1=O	none
CN(CC(=O)Nc1ccccc1C(F)(F)F)C(=O)c1ccc(N2C(=O)CCC2=O)cc1	DAX1 inh-2 4.5
COc1cc(SC)ccc1C(=O)OCC(=O)NC(=O)NC(C)C	none
O=C1c2ccccc2C(=O)N1Cc1ccccc1F	none
Cc1cccc(C2=NN(c3ccccc3)[C@@H](C(=O)N3CCOC3=O)[C@@H]2C)c1	DAX1 inh-1 3.7 (no result: AHR activator)
CCn1nccc1C(=O)Nc1nccs1	none
O=C(O)c1ccc(NC(=S)N2CCCCC2)cc1	none
Cc1cc(C)c(-c2cc(NC(=O)CSc3nncn3C)n(-c3ccccc3)n2)cc1C	AHR activator 64
Cc1nc2c([nH]c3ccccc32)c(=O)n1N	ssDAF-12 act 1.2 (no result: DAX1 inh-2)
O=C(Nc1ccc(-c2nnn(CC(=O)N3CCN(C(=O)c4ccco4)CC3)n2)cc1)c1ccc(F)cc1	none
CC(C)Cn1c(=O)n(C)c(=O)c2[nH]cnc21	none
CCSC1=N/C(=C\c2ccc3c(c2)OCO3)C(=O)S1	none
CCCCCC1CC(CC(=O)NC(=S)Nc2ccc([N+](=O)[O-])cc2)C(=O)O1 (configuration not stated)	none
O=C(Nc1ccc(C(=O)c2ccccc2)cc1)c1ccccc1	hgDAF12 agonist 11
COc1cc(C(=O)COC(=O)c2c(C)noc2C)cc(OC)c1OC	none
CCN(CC)c1ccc(/C=N/n2c(-c3ccccc3Br)n[nH]c2=S)cc1	none
CCOC(=O)CC(=O)c1sc2c(c1N)c(=O)[nH]c(=O)n2-c1ccc(OC)cc1	DAX1 inh-2 4.3
O=C(NC(=O)c1ccccc1Cl)Nc1ccc(-c2cnco2)cc1	none
COc1cc(/C=C2\CCCc3c2nc2ccccc2c3C(=O)O)cc([N+](=O)[O-])c1O	none
Cc1ccc(Cc2c(-c3ccccc3)nc3c(Cl)cc(C(F)(F)F)cn23)cc1	ssDAF-12 act 1.7 (no result: AHR activator, DAX1 inh-2)
Cc1nc(Nc2cccc(O)c2)c2oc3ccccc3c2n1	none (no result: AHR activator)
COc1ccc(N/C(N)=N/c2nc(C)cc(C)n2)c(OC)c1	AHR activator 63
COc1ccc(-c2cn[nH]c2-c2ccc(OCc3ccc([N+](=O)[O-])cc3)cc2O)cc1	AHR activator 51
O=C(O)c1cc(S(=O)(=O)NC(Cc2c[nH]c3ccccc23)C(=O)O)ccc1Cl (configuration not stated)	hcDAF12 agonist 5.9, ssDAF-12 act 0.9
O=C(NC(=S)Nc1ccc2c(c1)OCCO2)c1ccco1	hgDAF12 agonist 11, DAX1 inh-2 4.5
COc1ccccc1NC(=O)c1nnn(CC(=O)Nc2ccccc2)c1N	AHR activator 47
O=C(CSc1nnc(-c2ccccc2O)o1)N1CCCCC1	none
Cc1nc2ccccc2nc(C)c1=NOCc1ccc(C#N)cc1	hgDAF12 agonist 11
O=C(Cn1cnc2c(oc3nc4c(cc32)CCCC4)c1=O)Nc1ccccc1	none
Oc1ccccc1C=NN=CC=Cc1ccccc1	none (no result: AHR activator)
CC(=O)c1ccc(NC(=O)N2CCc3ccccc3C2)cc1	none
c1ccc(NC(c2ccccc2)c2ccncc2)cc1 (configuration not stated)	ssDAF-12 act 1.4
COc1ccc(C(=O)N/N=C(\C)CC(=O)Nc2ccc(N(C)C)cc2)c(OC)c1	DAX1 inh-2 4.7
CCCCOc1ccc(C(=O)Nc2ccc(N3CCN(C(C)=O)CC3)cc2)cc1	none
CCOc1ccc(C2CC(c3ccc(CC)cc3)Nc3nc(N)nn32)cc1 (configuration not stated)	DAX1 inh-2 4.3
CCCc1ccc2oc(C(=O)N(Cc3ccncc3)CC3CCCO3)c(C)c2c1 (configuration not stated)	none
c1ccc(-c2cnc(-c3ccccn3)nn2)cc1	hgDAF12 agonist 11
COc1ccc(S(=O)(=O)N2CCCCC2)cc1NC(=O)c1[nH]c(C)c(C(C)=O)c1C	hcDAF12 agonist 6.2, DAX1 inh-2 4.5, ssDAF-12 act 0.9
c1ccc(-c2ncc(-c3ccn[nH]3)s2)cc1	DAX1 inh-1 5.4, hgDAF12 agonist 22, ssDAF-12 act 2.0
Brc1cnc(OCc2ccccc2)nc1OCc1ccccc1	none (no result: AHR activator)
COc1cccc2c(=O)c3ccccc3oc12	DAX1 inh-2 4.5
Cc1[nH]nc2c1C(c1ccc(F)cc1)C1=C(CC(C)(C)CC1=O)N2 (configuration not stated)	none
c1ccc(-c2ccc(C3CCCN3)cc2)cc1 (configuration not stated)	none
